Results as given in PubChem BioAssay (NCI).
Compounds without any hit were thinned out: in the full panel of roughly 83,000, 20% have a hit.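 Values shown are percent growth following 48 h exposure of cells in 96-well plates to a single concentration of compound; below 10 was considered active.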 Activity calls are given as the source filed them.

What was measured:
Assay in all cases: NCI-60 one-dose screen, 48 h (100 = growth as untreated, 0 = no growth, -100 = all killed)
Details in all cases: 10 µM unless noted
SR leukemia = system: SR leukemia
RPMI-8226 leukemia = system: RPMI-8226 leukemia
OVCAR-8 ovarian = system: OVCAR-8 ovarian
OVCAR-5 ovarian = system: OVCAR-5 ovarian
OVCAR-4 ovarian = system: OVCAR-4 ovarian
SK-OV-3 ovarian = system: SK-OV-3 ovarian
IGROV1 ovarian = system: IGROV1 ovarian
OVCAR-3 ovarian = system: OVCAR-3 ovarian
HS 578T breast = system: HS 578T breast
NCI/ADR-RES ovarian = system: NCI/ADR-RES ovarian

Measured: growth

Cc1cc[n+](CCCC[n+]2ccc(C)cc2)cc1
inactive: SR leukemia 97.3% | RPMI-8226 leukemia 94.2% | OVCAR-8 ovarian 108% | OVCAR-5 ovarian 104% | OVCAR-4 ovarian 114% | SK-OV-3 ovarian 116% | IGROV1 ovarian 99.7% | OVCAR-3 ovarian 106% | HS 578T breast 104% | NCI/ADR-RES ovarian 97.8%

O=C(Cn1c2ccccc2c2ccncc21)N/N=C\c1ccc2ccccc2c1
active: RPMI-8226 leukemia -1.73% | OVCAR-4 ovarian -11% | OVCAR-3 ovarian -37.1%
inactive: SR leukemia 33.5% | OVCAR-8 ovarian 14.2% | OVCAR-5 ovarian 75.2% | SK-OV-3 ovarian 36% | IGROV1 ovarian 43.1% | HS 578T breast 38.2% | NCI/ADR-RES ovarian 27.2%

Nn1c(CN2CCN(c3cc4c(cc3F)c(=O)c(C(=O)O)cn4C3CC3)CC2)n[nH]c1=S
inactive: SR leukemia 99.1% | RPMI-8226 leukemia 102% | OVCAR-8 ovarian 106% | OVCAR-5 ovarian 108% | OVCAR-4 ovarian 102% | SK-OV-3 ovarian 107% | IGROV1 ovarian 97.3% | OVCAR-3 ovarian 103% | HS 578T breast 108% | NCI/ADR-RES ovarian 106%

COc1ccc(-c2ccc(NC(=O)Nc3cccc(C(F)(F)F)c3)c(C)n2)cc1
inactive: SR leukemia 36.3% | RPMI-8226 leukemia 22.6% | OVCAR-8 ovarian 61.9% | OVCAR-5 ovarian 83% | OVCAR-4 ovarian 42.9% | SK-OV-3 ovarian 82.1% | IGROV1 ovarian 91.3% | OVCAR-3 ovarian 41.9% | HS 578T breast 88.9% | NCI/ADR-RES ovarian 53.2%

CCOc1ccc(-n2c(-c3cc(OC)c(OC)c(OC)c3)nnc2-c2ccc(OC)cc2N)cc1
inactive: SR leukemia 19.3% | RPMI-8226 leukemia 82.6% | OVCAR-8 ovarian 64.5% | OVCAR-5 ovarian 95.5% | OVCAR-4 ovarian 74.7% | SK-OV-3 ovarian 75.2% | IGROV1 ovarian 57.2% | OVCAR-3 ovarian 53.6% | HS 578T breast 77.7% | NCI/ADR-RES ovarian 77.1%

O=C(O)c1ccc(-n2cc(/C=N/Nc3ccc(F)cc3)c(-c3cccc(C(F)(F)F)c3)n2)cc1
inactive: SR leukemia 87% | RPMI-8226 leukemia 47.2% | OVCAR-8 ovarian 78.4% | OVCAR-5 ovarian 78.2% | OVCAR-4 ovarian 92.4% | SK-OV-3 ovarian 94.6% | IGROV1 ovarian 74.8% | OVCAR-3 ovarian 70.8% | HS 578T breast 89.2% | NCI/ADR-RES ovarian 65.2%

CCn1c(C)nc([N+](=O)[O-])c1Sc1nc(N)nc2nc[nH]c12
active: RPMI-8226 leukemia 3.41% | SK-OV-3 ovarian 5.32%
inactive: SR leukemia 16.6% | OVCAR-8 ovarian 24.1% | OVCAR-5 ovarian 31.7% | OVCAR-4 ovarian 47.4% | IGROV1 ovarian 77.5% | OVCAR-3 ovarian 24.5% | HS 578T breast 50.4% | NCI/ADR-RES ovarian 25.5%

CCN(CC)CCNCC(O)Cc1ccc(OC)cc1 (stereo not given)
inactive: SR leukemia 88.2% | RPMI-8226 leukemia 98.1% | OVCAR-8 ovarian 89.9% | OVCAR-5 ovarian 113% | OVCAR-4 ovarian 120% | SK-OV-3 ovarian 92.3% | IGROV1 ovarian 111% | OVCAR-3 ovarian 108% | HS 578T breast 95.8% | NCI/ADR-RES ovarian 107%

Nc1n[nH]c2cccc(C#Cc3cccc(NC(=O)c4cccc(C(F)(F)F)c4)c3)c12
inactive: SR leukemia 27.2% | RPMI-8226 leukemia 29.3% | OVCAR-8 ovarian 47.2% | OVCAR-5 ovarian 31.3% | OVCAR-4 ovarian 44.1% | SK-OV-3 ovarian 46.3% | OVCAR-3 ovarian 49.2% | NCI/ADR-RES ovarian 43.2%
active: IGROV1 ovarian -7.33% | HS 578T breast -0.652%

O=C(O)c1cccc(S(=O)(=O)c2ccccc2)c1
inactive: SR leukemia 97.1% | RPMI-8226 leukemia 103% | OVCAR-8 ovarian 112% | OVCAR-5 ovarian 99% | OVCAR-4 ovarian 102% | SK-OV-3 ovarian 116% | IGROV1 ovarian 100% | OVCAR-3 ovarian 107% | HS 578T breast 91.6% | NCI/ADR-RES ovarian 104%

CSc1ccc(C(=O)C[n+]2cccc(C)c2)cc1
inactive: SR leukemia 106% | RPMI-8226 leukemia 98.2% | OVCAR-8 ovarian 106% | OVCAR-5 ovarian 104% | OVCAR-4 ovarian 113% | SK-OV-3 ovarian 102% | IGROV1 ovarian 106% | OVCAR-3 ovarian 104% | HS 578T breast 98.4% | NCI/ADR-RES ovarian 104%

CNCCCOc1c(Br)cc(CCNC(=O)/C(Cc2cc(Br)c(OC)c(Br)c2)=N/O)cc1Br
active: SR leukemia -57% | RPMI-8226 leukemia -30.7% | OVCAR-8 ovarian 2.04% | IGROV1 ovarian 6.03% | OVCAR-3 ovarian -25.4% | HS 578T breast -17.9% | NCI/ADR-RES ovarian 9.44%
inactive: OVCAR-5 ovarian 36.2% | OVCAR-4 ovarian 14.3% | SK-OV-3 ovarian 37.2%

S=C=NP1(N=C=S)=NP(N=C=S)(N=C=S)=NP(N=C=S)(N=C=S)=NP(N=C=S)(N=C=S)=N1 (stereo not given)
inactive: SR leukemia 88.8% | RPMI-8226 leukemia 103% | OVCAR-8 ovarian 95.6% | OVCAR-5 ovarian 107% | OVCAR-4 ovarian 96.7% | SK-OV-3 ovarian 84.3% | IGROV1 ovarian 97.9% | OVCAR-3 ovarian 112% | HS 578T breast 98.5% | NCI/ADR-RES ovarian 107%

CCOc1ccc(NC2=C(Cl)C(=O)c3ccccc3C2=O)cc1
active: SR leukemia -6.21% | IGROV1 ovarian 0.21%
inactive: RPMI-8226 leukemia 41.7% | OVCAR-8 ovarian 62.7% | OVCAR-5 ovarian 110% | OVCAR-4 ovarian 91.9% | SK-OV-3 ovarian 92.1% | OVCAR-3 ovarian 43.5% | HS 578T breast 95.4% | NCI/ADR-RES ovarian 98.5%

CCCCOc1c(N)cccc1C(=O)OCCN(CC)CC
inactive: SR leukemia 83.9% | RPMI-8226 leukemia 123% | OVCAR-8 ovarian 92.8% | OVCAR-5 ovarian 113% | OVCAR-4 ovarian 107% | SK-OV-3 ovarian 108% | IGROV1 ovarian 104% | OVCAR-3 ovarian 101% | HS 578T breast 102% | NCI/ADR-RES ovarian 106%

CS(=O)(=O)Nc1cccc(-c2ccc3ncnc(Nc4cncc(Cl)c4)c3c2)c1
inactive: OVCAR-8 ovarian 38.7% | OVCAR-5 ovarian 56.7% | OVCAR-4 ovarian 50.9% | OVCAR-3 ovarian 31.9% | NCI/ADR-RES ovarian 79.7%
active: SR leukemia -10.5% | RPMI-8226 leukemia -8.07% | SK-OV-3 ovarian -7.86% | IGROV1 ovarian -13.8% | HS 578T breast -2.64%

O=C(O)c1ccc(-n2cc(/C=N/Nc3ccccc3F)c(-c3ccc(O)cc3)n2)cc1
inactive: SR leukemia 73.6% | RPMI-8226 leukemia 59.1% | OVCAR-8 ovarian 88.4% | OVCAR-5 ovarian 80.9% | OVCAR-4 ovarian 94.8% | SK-OV-3 ovarian 102% | IGROV1 ovarian 81% | OVCAR-3 ovarian 82.7% | HS 578T breast 92.4% | NCI/ADR-RES ovarian 80%

FC(F)(F)c1cn(CC2CNC2)c2ncnc(Cl)c12
inactive: SR leukemia 87% | RPMI-8226 leukemia 105% | OVCAR-8 ovarian 92.2% | OVCAR-5 ovarian 112% | OVCAR-4 ovarian 110% | SK-OV-3 ovarian 108% | IGROV1 ovarian 105% | OVCAR-3 ovarian 103% | HS 578T breast 105% | NCI/ADR-RES ovarian 102%

COc1cccc(-c2nc3sccn3c2-c2ccnc(NCCNC(=O)Nc3cccc(C(F)(F)F)c3)n2)c1
inactive: SR leukemia 38.5% | RPMI-8226 leukemia 20.4% | OVCAR-8 ovarian 21.3% | OVCAR-5 ovarian 103% | OVCAR-4 ovarian 91.1% | SK-OV-3 ovarian 78.6% | IGROV1 ovarian 50.9% | OVCAR-3 ovarian 66.3% | NCI/ADR-RES ovarian 27.2%

CCOC(=O)C1CSC(C)(C(=O)OCC)N1 (stereo not given)
inactive: SR leukemia 97.3% | RPMI-8226 leukemia 96.3% | OVCAR-8 ovarian 110% | OVCAR-5 ovarian 98.2% | OVCAR-4 ovarian 109% | SK-OV-3 ovarian 91.7% | IGROV1 ovarian 104% | OVCAR-3 ovarian 100% | HS 578T breast 112% | NCI/ADR-RES ovarian 101%

C=C1C(=O)O[C@H]2[C@H]1CC/C(C(=O)NCCOCCOCC(=O)Nc1ccc(OC)c(C(N)=O)c1O)=C\CC[C@@]1(C)O[C@@H]21
inactive: SR leukemia 75.3% | RPMI-8226 leukemia 97.2% | OVCAR-8 ovarian 89.8% | OVCAR-5 ovarian 96.4% | OVCAR-4 ovarian 101% | SK-OV-3 ovarian 91.6% | IGROV1 ovarian 98.8% | OVCAR-3 ovarian 84.3% | HS 578T breast 93% | NCI/ADR-RES ovarian 104%

CCC(CC(C)C)Nc1ccc(NC(CC)CC(C)C)cc1 (stereo not given)
inactive: SR leukemia 48.9% | OVCAR-8 ovarian 87.6% | OVCAR-5 ovarian 108% | OVCAR-4 ovarian 75.8% | SK-OV-3 ovarian 94.4% | IGROV1 ovarian 83.9% | NCI/ADR-RES ovarian 96.6%
active: RPMI-8226 leukemia -5.42% | OVCAR-3 ovarian -6.06%

COc1cc(NC(=O)c2cc(OC)c3ccn(C)c3c2)cc2c1C[C@]1(C)CC[C@@H](O)C(C)(C)[C@H]1O2
inactive: SR leukemia 19.2% | OVCAR-8 ovarian 75.8% | OVCAR-5 ovarian 81.4% | OVCAR-4 ovarian 84.6% | SK-OV-3 ovarian 53% | IGROV1 ovarian 68% | OVCAR-3 ovarian 80.7% | HS 578T breast 10.2% | NCI/ADR-RES ovarian 82.6%
active: RPMI-8226 leukemia -16.6%

CC(C)CCC[C@@H](C)[C@H]1CC[C@H]2[C@@H]3CC=C4N(c5ccccc5)C(=O)CC[C@]4(C)[C@H]3CC[C@]12C
inactive: SR leukemia 92.4% | RPMI-8226 leukemia 97.8% | OVCAR-8 ovarian 109% | OVCAR-5 ovarian 102% | OVCAR-4 ovarian 103% | SK-OV-3 ovarian 103% | IGROV1 ovarian 99.1% | OVCAR-3 ovarian 92.1% | NCI/ADR-RES ovarian 98.9%

Nc1nccc2c1ccn2-c1cccc(NC(=O)c2ccc(N3CCOCC3)c(C(F)(F)F)c2)c1
inactive: OVCAR-5 ovarian 32.6% | OVCAR-4 ovarian 78.5% | SK-OV-3 ovarian 16.6% | IGROV1 ovarian 28.1%
active: SR leukemia -13.4% | RPMI-8226 leukemia -40.9% | OVCAR-8 ovarian 0.868% | OVCAR-3 ovarian -27.2% | NCI/ADR-RES ovarian -2.74%

C=C1C(=O)O[C@H]2[C@H]1CC/C(COC(=O)c1cccc3ccccc13)=C\CC[C@@]1(C)O[C@@H]21
inactive: SK-OV-3 ovarian 84.3%
active: SR leukemia -31.4% | RPMI-8226 leukemia -40.5% | OVCAR-8 ovarian -42.8% | OVCAR-5 ovarian -47.9% | OVCAR-4 ovarian -38.9% | IGROV1 ovarian -68.5% | OVCAR-3 ovarian -86.5% | HS 578T breast 2.83% | NCI/ADR-RES ovarian -28.4%

CC(/C=C/C=C(\C)[C@H](O)[C@H](C)C(=O)O[C@H]1C[C@H](C)C=C2C=C[C@@]3(C)O[C@@H](O)CC(=O)[C@]3(C)[C@H]21)=C\C=C\C(=O)O
active: SR leukemia 1.43% | SK-OV-3 ovarian 2.67% | IGROV1 ovarian 5.48% | OVCAR-3 ovarian 2.71%
inactive: RPMI-8226 leukemia 27.6% | OVCAR-8 ovarian 21.6% | OVCAR-5 ovarian 18.6% | OVCAR-4 ovarian 23% | NCI/ADR-RES ovarian 53.8%
